This is an account of results in PubChem BioAssay (NCI).

Where “and” joins values, the source holds several entries; their conditions need not be identical. Equal values may be shown once. About 83,000 compounds went through this panel and 20% of them were active in at least one assay; those are over-represented in the sample as a whole.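 Cell lines were cultured in 96-well plates, exposed to a single compound concentration, and assessed for percent growth 48 hours later.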 Calls of active or inactive are those of the source. How the source made its calls: active means growth percent below 10; inactive means the rest.

Some test systems named below: NCI-H23 lung; NCI-H226 lung; NCI-H322M lung; HOP-62 NSCLC; NCI-H460 lung; NCI-H522 lung; A549/ATCC NSCLC; 786-0 renal; COLO 205 colon; HOP-92 NSCLC.
Holding throughout (assay): NCI-60 one-dose screen, 48 h (100 = growth as untreated, 0 = no growth, -100 = all killed)
Common to all, as to settings: 10 µM unless noted

For the compound `NNC(=O)Nc1ccccc1`, the growth in the experiment with NCI-H23 lung was 100% (inactive); in the experiment on NCI-H226 lung it was 95.2% (inactive); in the experiment with NCI-H322M lung, 96.1% (inactive); in the experiment with HOP-62 NSCLC, 103% (inactive); in the experiment on NCI-H460 lung, 104% (inactive); in the experiment with NCI-H522 lung, 107% (inactive). The growth with A549/ATCC NSCLC is 113% (inactive); with 786-0 renal it was 99.8% (inactive); in the experiment on COLO 205 colon it was 99.1% (inactive).
For the compound `O=C1C=CC(=O)N1Cc1ccco1`, the growth in the experiment on NCI-H23 lung is 81.7% (inactive); in the experiment with NCI-H226 lung, 97.1% (inactive); in the experiment with NCI-H322M lung, 85.1% (inactive); in the experiment on HOP-62 NSCLC, 94.7% (inactive); with NCI-H460 lung, 50.9% (inactive); with NCI-H522 lung, 67.8% (inactive). In addition, the growth is 92.1% (inactive) in the experiment on A549/ATCC NSCLC, 104% (inactive) in the experiment with 786-0 renal and 89.2% (inactive) in the experiment on COLO 205 colon.
For `O=C(O)C1CSCN1` (stereo not drawn), the growth was 113% (inactive) and 101% (inactive) in the experiment with NCI-H23 lung; 113% (inactive) and 98.5% (inactive) in the experiment on NCI-H226 lung; 93.9% (inactive) and 74.4% (inactive) in the experiment on NCI-H322M lung; 99.8% (inactive) and 96.2% (inactive) with HOP-62 NSCLC; 125% (inactive) and 103% (inactive) in the experiment with NCI-H460 lung; 99.7% (inactive) and 96.1% (inactive) in the experiment on NCI-H522 lung. In addition, the growth in the experiment on A549/ATCC NSCLC was 97.7% (inactive) and 111% (inactive); with 786-0 renal it was 90.2% (inactive) and 101% (inactive); with COLO 205 colon it was 103% (inactive) and 104% (inactive).
For the compound `Cn1c(N)c(N=O)c(=O)n(C)c1=O`, the growth in the experiment on NCI-H23 lung is 96.2% (inactive); in the experiment with NCI-H226 lung it was 115% (inactive) and 104% (inactive); in the experiment with NCI-H322M lung, 113% (inactive) and 88.7% (inactive); with HOP-62 NSCLC it was 101% (inactive) and 108% (inactive); in the experiment on NCI-H460 lung it was 111% (inactive) and 102% (inactive); with NCI-H522 lung it was 97% (inactive) and 73.4% (inactive). For the same compound, the growth with A549/ATCC NSCLC was 106% (inactive) and 96.8% (inactive); in the experiment with 786-0 renal it was 108% (inactive) and 103% (inactive); in the experiment with COLO 205 colon it was 107% (inactive) and 117% (inactive).
Consider `CCOC(=O)c1ccc(N2C(=O)C(Cl)(c3ccccc3)C2c2ccco2)cc1` (stereo not drawn), for which the growth in the experiment with NCI-H23 lung was 70.4% (inactive); in the experiment on NCI-H226 lung, 81.1% (inactive); with NCI-H322M lung it was 83.8% (inactive); in the experiment with HOP-62 NSCLC, 110% (inactive); in the experiment on NCI-H460 lung it was 84.2% (inactive); in the experiment with NCI-H522 lung it was 34.2% (inactive). In addition, the growth is 86.2% (inactive) with A549/ATCC NSCLC, 80.9% (inactive) in the experiment with 786-0 renal and 96.7% (inactive) in the experiment with COLO 205 colon.
Turning to `N=C(N=C(N)N)N1CCOCC1`, the growth is 103% (inactive) and 90.8% (inactive) in the experiment on NCI-H23 lung; 99.3% (inactive) and 98.3% (inactive) with NCI-H226 lung; 95.4% (inactive) and 112% (inactive) in the experiment on NCI-H322M lung; 94.7% (inactive) and 106% (inactive) with HOP-62 NSCLC; 99.8% (inactive) and 102% (inactive) with NCI-H460 lung; 94.7% (inactive) and 107% (inactive) with NCI-H522 lung. In addition, the growth with A549/ATCC NSCLC is 103% (inactive) and 94.2% (inactive); in the experiment with 786-0 renal, 104% (inactive) and 95.6% (inactive); in the experiment on COLO 205 colon, 104% (inactive) and 107% (inactive).
On to `CC1(C)OC(=O)C(=Cc2ccc(C#N)cc2)C(=O)O1`, for which the growth with NCI-H23 lung is 104% (inactive); in the experiment on NCI-H226 lung it was 92.6% (inactive); in the experiment on NCI-H322M lung, 113% (inactive) and 103% (inactive); in the experiment on HOP-62 NSCLC, 90.6% (inactive) and 114% (inactive); in the experiment on NCI-H460 lung, 107% (inactive) and 101% (inactive); in the experiment with NCI-H522 lung it was 79% (inactive) and 103% (inactive). The growth is 77.4% (inactive) in the experiment with A549/ATCC NSCLC; 104% (inactive) and 98.1% (inactive) in the experiment on 786-0 renal; 103% (inactive) and 105% (inactive) in the experiment on COLO 205 colon.
Turning to `N#CC(=S)Nc1ccc(Cl)c(Cl)c1`, the growth is 3.93% (active) in the experiment with NCI-H23 lung; 9.29% (active) with NCI-H226 lung; -3.76% (active) in the experiment with NCI-H322M lung; 24.3% (inactive) in the experiment on HOP-62 NSCLC; 9.12% (active) with NCI-H460 lung; -14% (active) in the experiment with NCI-H522 lung. In addition, the growth is 15.6% (inactive) with A549/ATCC NSCLC, 14.2% (inactive) in the experiment with 786-0 renal and -22% (active) with COLO 205 colon.
Take `OCc1cccc(F)c1`: the growth in the experiment with NCI-H23 lung was 79.6% (inactive); in the experiment with NCI-H226 lung, 104% (inactive); in the experiment on NCI-H322M lung, 90.2% (inactive); in the experiment with HOP-62 NSCLC, 100% (inactive); with NCI-H460 lung, 41.8% (inactive); in the experiment with NCI-H522 lung, 67.8% (inactive). Besides, the growth is 99.3% (inactive) with A549/ATCC NSCLC, 103% (inactive) in the experiment on 786-0 renal and 90.1% (inactive) with COLO 205 colon.
Consider `CCCCC/C(C)=N\NC(N)=S`, for which the growth in the experiment on NCI-H23 lung was 89.5% (inactive); in the experiment with NCI-H226 lung, 86% (inactive); with NCI-H322M lung, 90.4% (inactive); in the experiment on HOP-62 NSCLC, 89.8% (inactive); with NCI-H460 lung, 94.8% (inactive); in the experiment with NCI-H522 lung it was 89.3% (inactive). Besides, the growth in the experiment on A549/ATCC NSCLC is 78.4% (inactive); in the experiment with 786-0 renal, 101% (inactive).
Take `CCOC(=N)c1ccc(C(=N)OCC)cc1`: the growth with NCI-H23 lung is 101% (inactive); in the experiment on NCI-H226 lung, 100% (inactive); with NCI-H322M lung, 113% (inactive); in the experiment on HOP-62 NSCLC, 84.2% (inactive); in the experiment on NCI-H460 lung it was 111% (inactive); in the experiment with HOP-92 NSCLC it was 93% (inactive). Moreover, the growth is 97.3% (inactive) with NCI-H522 lung, 99.7% (inactive) in the experiment with A549/ATCC NSCLC, 86.8% (inactive) in the experiment on 786-0 renal and 103% (inactive) in the experiment on COLO 205 colon.
Regarding `Nc1nc(-c2ccccn2)cc(-c2cc(-c3ccccn3)nc(N)n2)n1`, the growth in the experiment on NCI-H23 lung is 103% (inactive); in the experiment with NCI-H226 lung, 96.1% (inactive); in the experiment on NCI-H322M lung, 94.3% (inactive); in the experiment on HOP-62 NSCLC, 119% (inactive); with NCI-H460 lung, 134% (inactive); with NCI-H522 lung, 107% (inactive). For the same compound, the growth in the experiment with A549/ATCC NSCLC was 117% (inactive); with 786-0 renal it was 112% (inactive); in the experiment on COLO 205 colon, 118% (inactive).
